Assay results reported in PubChem BioAssay (NCI).
This is part of a sample that, as a whole, favours compounds with a hit. Of some 79,000 tested, about 15% had one in any assay. Calls of active or inactive are those of the source. Cut-off read from the data, not from the text of the source: active = growth inhibition above about 70%; inactive = the rest.

Key:
[1] = NCI Yeast Anticancer Drug Screen. Data for the rad52 strain (AID 147);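 note: 0% = growth of vehicle-treated control cultures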; conditions: S. cerevisiae rad52 mutant growth inhibition, active compounds read high
Method in brief: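 Measured: yeast growth inhibition. System: strain with a defined DNA damage repair alteration. Reference: vehicle-treated control cultures.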

[2] = NCI Yeast Anticancer Drug Screen. Data for the wt1 strain (AID 149);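 note: 0% = growth of vehicle-treated wt1 cultures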; conditions: S. cerevisiae wt1 strain (SPY 50644) growth inhibition, active compounds read high
Method in brief: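 Each compound is tested on wt1 yeast and the loss of growth versus vehicle gives the inhibition value.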

[3] = NCI Yeast Anticancer Drug Screen. Data for the rad50EPP+ strain (AID 151);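 note: 0% = growth of vehicle-treated control cultures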; conditions: S. cerevisiae rad50 mutant strain, active compounds read high
Method in brief: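 One strain with a rad50 alteration (rad50EPP+) was compound-treated, its growth then compared to that of vehicle controls.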

[4] = NCI Yeast Anticancer Drug Screen. Data for the mgt1 strain (AID 153); conditions: S. cerevisiae mgt1 mutant growth inhibition, active compounds read high
Method in brief: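 After exposure of the mgt1 yeast mutant to compound, growth was measured and reported as inhibition compared with vehicle controls.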

[5] = NCI Yeast Anticancer Drug Screen. Data for the rad50 strain (AID 155);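 note: 0% = growth of vehicle-only cultures of the same strain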; conditions: S. cerevisiae rad50 strain growth inhibition, active compounds read high
Method in brief: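 Vehicle-treated cultures provide the reference for the growth inhibition reported for compound-exposed, repair-deficient yeast.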

[6] = NCI Yeast Anticancer Drug Screen. Data for the mec2-1 strain (AID 157); conditions: S. cerevisiae mec2-1 strain, active compounds read high
Method in brief: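 Test agents were screened against the mec2-1 yeast strain, with defined DNA repair or cell cycle alteration. Growth was scored as inhibition against vehicle-only controls.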

[7] = NCI Yeast Anticancer Drug Screen. Data for the rad14 strain (AID 159);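 note: 0% = growth of vehicle-treated control cultures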; conditions: S. cerevisiae rad14 strain growth inhibition, active compounds read high
Method in brief: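 Inhibition of growth is reported for a repair-deficient yeast mutant following compound treatment, calculated relative to cultures that received vehicle.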

[8] = NCI Yeast Anticancer Drug Screen. Data for the sgs1 mgt1 strain (AID 161);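 note: 0% = growth of cultures given vehicle only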; conditions: S. cerevisiae sgs1 mgt1 strain, active compounds read high
Method in brief: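 Read-out: growth inhibition vs vehicle controls. Cells: mutant yeast strain deficient in DNA damage repair.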

[9] = NCI Yeast Anticancer Drug Screen. Data for the CLN2oe strain (AID 163);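 note: 0% = growth of vehicle-only control cultures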; conditions: S. cerevisiae CLN2oe strain, active compounds read high
Method in brief: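 Here, growth inhibition in a cell-cycle-altered yeast strain after compound exposure was quantified against vehicle control growth.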

[10] = NCI Yeast Anticancer Drug Screen. Data for the cln2 rad14 strain (AID 165);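 note: 0% = growth equal to vehicle treated cultures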; conditions: S. cerevisiae cln2 rad14 strain, active compounds read high
Method in brief: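 Growth of compound-exposed yeast (cln2 rad14 genotype) measured and expressed as inhibition relative to vehicle.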

[11] = NCI Yeast Anticancer Drug Screen. Data for the bub3 strain (AID 167); conditions: S. cerevisiae bub3 mutant strain, active compounds read high
Method in brief: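 Mutant yeast screening strain plus compound; vehicle-treated cultures serve as the 0% inhibition reference.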

[12] = NCI Yeast Anticancer Drug Screen. Data for the wt2 strain (AID 169); conditions: S. cerevisiae wt2 strain growth inhibition, active compounds read high
Method in brief: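 Genetically defined yeast strains from a DNA-repair/cell-cycle panel were used. Compound-exposed yeast growth was measured, and the inhibition was calculated relative to vehicle treatment.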

[13] = NCI Yeast Anticancer Drug Screen. Data for the mlh1 strain (AID 171);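 note: 0% = growth of vehicle-treated control cultures of the same strain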; conditions: S. cerevisiae mlh1 strain growth inhibition, active compounds read high
Method in brief: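 Here the genetically defined yeast mutant is grown with each compound, and the extent to which its growth falls below that of vehicle-exposed cells is reported.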

[14] = NCI Yeast Anticancer Drug Screen. Data for the sgs1 strain (AID 173);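 note: 0% = growth of vehicle-only control cultures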; conditions: S. cerevisiae sgs1 mutant, active compounds read high
Method in brief: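 Relative growth inhibition, referenced to vehicle, was determined in a yeast strain with a defined alteration affecting DNA damage repair or cell cycle control after compound exposure.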

[15] = NCI Yeast Anticancer Drug Screen. Data for the mlh1 rad18 strain (AID 175); conditions: S. cerevisiae mlh1 rad18 strain growth inhibition, active compounds read high
Method in brief: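 In this whole-cell yeast screen, a strain with altered DNA damage repair is challenged with compound, and its growth is measured against matched vehicle-treated controls.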

[16] = NCI Yeast Anticancer Drug Screen. Data for the rad18 strain (AID 177); conditions: S. cerevisiae rad18 mutant growth inhibition, active compounds read high
Method in brief: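 Screen uses a yeast strain with a defined lesion in DNA damage repair; compound effect is read as loss of growth compared to untreated vehicle cultures.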

[17] = at 5.0 µM (retest, dose inferred, filed as 0.5)
[18] = at 50.0 µM (retest, dose inferred, filed as 5.0)

Measured: growth inhibition

O=C(NOC(=O)c1ccc([N+](=O)[O-])cc1)c1ccc(Cl)cc1
active: [1]; at 33.0 µM 89% | [1]; at 100.0 µM 97% | [2]; at 33.0 µM 84% | [2]; at 100.0 µM 96% | [3]; at 33.0 µM 85% | [3]; at 100.0 µM 94% | [4]; at 33.0 µM 90% | [4]; at 100.0 µM 97% | [5]; at 33.0 µM 83% | [5]; [18] 89% | [5]; at 50.0 µM 92.4% | [5]; at 100.0 µM 95% | [6]; at 33.0 µM 82% | [6]; [18] 93% | [6]; at 50.0 µM 92.7% | [6]; at 100.0 µM 97% | [7]; at 33.0 µM 88% | [7]; at 100.0 µM 97% | [8]; [18] 94% | [8]; at 50.0 µM 91.3% | [9]; at 33.0 µM 80% | [9]; at 100.0 µM 98% | [10]; [18] 96% | [10]; at 50.0 µM 89% | [11]; [18] 89% | [11]; at 50.0 µM 90% | [11]; at 100.0 µM 95% | [12]; at 33.0 µM 87% | [12]; at 100.0 µM 97% | [13]; at 33.0 µM 89% | [13]; at 100.0 µM 96% | [14]; at 33.0 µM 88% | [14]; at 100.0 µM 95% | [15]; [18] 96% | [15]; at 50.0 µM 89.7% | [16]; at 33.0 µM 90% | [16]; at 100.0 µM 96%
inactive: [1]; at 1.2 µM -1% | [1]; at 3.7 µM 4% | [1]; at 11.0 µM 31% | [2]; at 1.2 µM -30% | [2]; at 3.7 µM -31% | [2]; at 11.0 µM -9% | [3]; at 1.2 µM -19% | [3]; at 3.7 µM 23% | [3]; at 11.0 µM 68% | [4]; at 1.2 µM -58% | [4]; at 3.7 µM -33% | [4]; at 11.0 µM 1% | [5]; at 1.2 µM -36% | [5]; at 3.7 µM -40% | [5]; [17] 6% | [5]; at 11.0 µM 10% | [6]; at 1.2 µM -84% | [6]; at 3.7 µM -64% | [6]; [17] -4% | [6]; at 11.0 µM -15% | [7]; at 1.2 µM -52% | [7]; at 3.7 µM -27% | [7]; at 11.0 µM -7% | [8]; [17] 10% | [9]; at 1.2 µM -18% | [9]; at 3.7 µM 6% | [9]; at 11.0 µM 15% | [10]; [17] 36% | [11]; at 1.2 µM -19% | [11]; at 3.7 µM -18% | [11]; [17] 0% | [11]; at 11.0 µM -4% | [11]; at 33.0 µM 67% | [12]; at 1.2 µM -47% | [12]; at 3.7 µM -27% | [12]; at 11.0 µM 11% | [13]; at 1.2 µM -35% | [13]; at 3.7 µM -35% | [13]; at 11.0 µM -1% | [14]; at 1.2 µM -39% | [14]; at 3.7 µM -17% | [14]; at 11.0 µM 48% | [15]; [17] 14% | [16]; at 1.2 µM -11% | [16]; at 3.7 µM 2% | [16]; at 11.0 µM 43%

CCCCCc1c(CCCC)c(=O)[nH]c2cc(CNCC(OC)OC)ccc12
inactive: [1]; at 1.2 µM 15% | [1]; at 3.7 µM 11% | [1]; at 11.0 µM 26% | [2]; at 1.2 µM 1% | [2]; at 3.7 µM 7% | [2]; at 11.0 µM 20% | [3]; at 1.2 µM -8% | [3]; at 3.7 µM -9% | [3]; at 11.0 µM 3% | [3]; at 33.0 µM 10% | [4]; at 1.2 µM -15% | [4]; at 3.7 µM -11% | [4]; at 11.0 µM 58% | [5]; at 1.2 µM 14% | [5]; at 3.7 µM 19% | [5]; [17] 8% | [5]; at 11.0 µM 52% | [6]; at 1.2 µM -9% | [6]; at 3.7 µM -9% | [6]; [17] -7% | [6]; at 11.0 µM 7% | [7]; at 1.2 µM -23% | [7]; at 3.7 µM 24% | [8]; [17] 8% | [8]; [18] 46% | [9]; at 1.2 µM 0% | [9]; at 3.7 µM 11% | [9]; at 11.0 µM 63% | [10]; [17] 26% | [11]; at 1.2 µM -6% | [11]; at 3.7 µM 4% | [11]; [17] 19% | [11]; at 11.0 µM 31% | [12]; at 1.2 µM 7% | [12]; at 3.7 µM 11% | [12]; at 11.0 µM 28% | [13]; at 1.2 µM -5% | [13]; at 3.7 µM 13% | [13]; at 11.0 µM 52% | [14]; at 1.2 µM 10% | [14]; at 3.7 µM 23% | [14]; at 11.0 µM 69% | [15]; [17] 50%
active: [1]; at 33.0 µM 98% | [1]; at 100.0 µM 94% | [2]; at 33.0 µM 98% | [2]; at 100.0 µM 94% | [3]; at 100.0 µM 93% | [4]; at 33.0 µM 98% | [4]; at 100.0 µM 94% | [5]; at 33.0 µM 98% | [5]; [18] 96% | [5]; at 50.0 µM 88.9% | [5]; at 100.0 µM 93% | [6]; at 33.0 µM 98% | [6]; [18] 98% | [6]; at 50.0 µM 91.3% | [6]; at 100.0 µM 95% | [7]; at 11.0 µM 89% | [7]; at 33.0 µM 98% | [7]; at 100.0 µM 93% | [8]; at 50.0 µM 91% | [9]; at 33.0 µM 98% | [9]; at 100.0 µM 94% | [10]; [18] 95% | [10]; at 50.0 µM 86.5% | [11]; at 33.0 µM 98% | [11]; [18] 97% | [11]; at 50.0 µM 91.2% | [11]; at 100.0 µM 94% | [12]; at 33.0 µM 98% | [12]; at 100.0 µM 94% | [13]; at 33.0 µM 98% | [13]; at 100.0 µM 95% | [14]; at 33.0 µM 99% | [14]; at 100.0 µM 95% | [15]; [18] 96% | [15]; at 50.0 µM 87%
